# Laboratory results published in publication PMC7862700, “An all-to-all approach to the identification of sequence-specific readers for epigenetic DNA modifications on cytosine”.
# Columns and labels:
# Experiment in all cases: DAPPL (digital affinity profiling via proximity ligation, sequencing); 10 mM Tris-HCl pH 7.5, 50 mM NaCl, 1 mM DTT, 4% glycerol, room temperature, 30 min; GST-TFs on glutathione beads, 16-mer random dsDNA library, 0.1% formaldehyde crosslink after washing; high values mean tight binding
# Conditions in all cases: protein: recombinant; tags: N-terminal GST; dsDNA, one strand shown
# FLI1 = target: T1, FLI1 (Homo sapiens, UniProt Q01543 1-452)
# T1 sequence: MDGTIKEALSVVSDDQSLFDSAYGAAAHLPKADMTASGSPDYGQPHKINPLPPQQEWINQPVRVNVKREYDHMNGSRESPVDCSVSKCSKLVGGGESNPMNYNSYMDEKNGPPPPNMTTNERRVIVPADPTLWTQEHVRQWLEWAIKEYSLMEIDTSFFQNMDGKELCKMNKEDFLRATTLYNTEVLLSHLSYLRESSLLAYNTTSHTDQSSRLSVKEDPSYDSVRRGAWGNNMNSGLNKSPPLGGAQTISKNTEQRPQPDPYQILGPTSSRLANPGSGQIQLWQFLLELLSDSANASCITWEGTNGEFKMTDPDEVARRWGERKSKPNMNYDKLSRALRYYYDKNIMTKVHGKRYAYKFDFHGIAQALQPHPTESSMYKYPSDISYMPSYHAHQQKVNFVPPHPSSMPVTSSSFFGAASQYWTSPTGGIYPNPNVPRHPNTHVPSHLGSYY
# In short: (§1)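 Pools were built from human transcription factors expressed in yeast as GST fusions, captured on glutathione beads and DNA-barcoded, along with a tag-only sample. Incubation with 200 nmole of a 16-mer random double-stranded DNA library lasted 30 min at room temperature in Tris/NaCl/DTT/glycerol buffer, and was followed by washing, 0.1% formaldehyde crosslinking, proximity ligation, PCR amplification and Illumina NextSeq500 sequencing. Binding signal is the quotient of each hexamer's read frequency for a factor and its frequency for the tag-only sample.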
# GABPA = target: T2, GABPA (Homo sapiens, UniProt Q06546 1-454)
# T2 sequence: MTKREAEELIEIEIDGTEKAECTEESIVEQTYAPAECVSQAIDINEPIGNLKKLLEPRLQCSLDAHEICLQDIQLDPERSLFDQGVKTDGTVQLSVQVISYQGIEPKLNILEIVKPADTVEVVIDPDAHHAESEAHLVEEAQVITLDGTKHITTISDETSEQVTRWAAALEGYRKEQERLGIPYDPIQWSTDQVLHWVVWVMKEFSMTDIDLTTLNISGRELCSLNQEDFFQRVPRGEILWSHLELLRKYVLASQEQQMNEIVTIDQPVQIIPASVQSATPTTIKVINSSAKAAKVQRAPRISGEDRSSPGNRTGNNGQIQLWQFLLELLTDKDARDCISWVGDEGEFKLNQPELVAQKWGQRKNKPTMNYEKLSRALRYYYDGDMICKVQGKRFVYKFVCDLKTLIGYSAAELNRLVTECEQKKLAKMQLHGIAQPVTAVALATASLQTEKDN
# In short: as §1
# ERG = target: T3, ERG (Homo sapiens, UniProt P11308 1-479)
# T3 sequence: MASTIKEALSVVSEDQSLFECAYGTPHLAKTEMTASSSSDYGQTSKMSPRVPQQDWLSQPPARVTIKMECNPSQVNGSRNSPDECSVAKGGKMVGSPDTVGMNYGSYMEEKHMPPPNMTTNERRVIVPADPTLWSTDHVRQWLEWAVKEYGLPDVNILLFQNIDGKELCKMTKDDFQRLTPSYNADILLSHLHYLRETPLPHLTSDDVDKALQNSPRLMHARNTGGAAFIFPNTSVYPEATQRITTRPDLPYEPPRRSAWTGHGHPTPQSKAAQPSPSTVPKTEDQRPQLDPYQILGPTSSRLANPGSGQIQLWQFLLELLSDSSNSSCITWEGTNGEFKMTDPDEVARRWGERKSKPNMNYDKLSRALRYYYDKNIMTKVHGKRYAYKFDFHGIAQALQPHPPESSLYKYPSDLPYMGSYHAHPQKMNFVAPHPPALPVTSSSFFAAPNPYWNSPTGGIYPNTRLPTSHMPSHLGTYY
# In short: as §1
# ELF1 = ELF1 (Homo sapiens, UniProt P32519 1-619)
# ELF1, sequence (P32519 whole entry): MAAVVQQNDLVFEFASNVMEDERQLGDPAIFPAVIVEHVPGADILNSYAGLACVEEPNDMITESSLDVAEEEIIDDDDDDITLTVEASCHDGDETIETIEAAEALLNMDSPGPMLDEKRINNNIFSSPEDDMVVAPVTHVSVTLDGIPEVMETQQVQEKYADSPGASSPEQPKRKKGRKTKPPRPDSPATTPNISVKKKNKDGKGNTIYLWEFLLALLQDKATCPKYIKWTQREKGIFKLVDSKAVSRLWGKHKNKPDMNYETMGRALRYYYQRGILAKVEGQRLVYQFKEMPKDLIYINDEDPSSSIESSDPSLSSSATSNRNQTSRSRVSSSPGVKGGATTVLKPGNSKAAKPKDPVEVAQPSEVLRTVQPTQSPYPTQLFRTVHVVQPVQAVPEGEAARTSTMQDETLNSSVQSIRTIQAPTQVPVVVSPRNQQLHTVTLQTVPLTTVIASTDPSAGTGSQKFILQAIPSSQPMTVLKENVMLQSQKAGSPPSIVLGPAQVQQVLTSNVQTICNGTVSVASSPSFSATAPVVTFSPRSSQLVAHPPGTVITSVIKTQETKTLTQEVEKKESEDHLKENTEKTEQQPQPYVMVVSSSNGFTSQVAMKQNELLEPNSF
# In short: as §1
# EHF = target: T4, EHF (Homo sapiens, UniProt Q9NZC4 1-300)
# T4 sequence: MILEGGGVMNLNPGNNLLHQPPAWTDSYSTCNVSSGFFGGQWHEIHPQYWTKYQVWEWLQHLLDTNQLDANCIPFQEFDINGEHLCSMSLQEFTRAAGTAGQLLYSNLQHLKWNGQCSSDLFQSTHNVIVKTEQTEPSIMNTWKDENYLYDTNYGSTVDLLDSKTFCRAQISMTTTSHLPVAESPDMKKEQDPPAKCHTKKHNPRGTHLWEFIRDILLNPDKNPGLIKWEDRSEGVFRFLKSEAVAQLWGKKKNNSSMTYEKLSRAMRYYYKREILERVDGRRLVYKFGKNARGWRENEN
# In short: as §1
# SPI1 = SPI1 (Homo sapiens, UniProt P17947 1-270)
# In short: as §1
# SPIB = SPIB (Homo sapiens, UniProt Q01892 1-262)
# SPIB, sequence (Q01892 whole entry): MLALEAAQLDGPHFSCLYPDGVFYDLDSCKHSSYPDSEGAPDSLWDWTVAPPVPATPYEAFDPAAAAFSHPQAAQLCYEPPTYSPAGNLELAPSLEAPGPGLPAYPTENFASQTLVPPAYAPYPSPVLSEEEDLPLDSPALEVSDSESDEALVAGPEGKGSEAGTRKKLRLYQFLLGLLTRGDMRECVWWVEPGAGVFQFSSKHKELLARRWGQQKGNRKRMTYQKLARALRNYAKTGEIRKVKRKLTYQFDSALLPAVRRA
# In short: as §1
# ELK3 = target: T5, ELK3 (Homo sapiens, UniProt P41970 1-407)
# T5 sequence: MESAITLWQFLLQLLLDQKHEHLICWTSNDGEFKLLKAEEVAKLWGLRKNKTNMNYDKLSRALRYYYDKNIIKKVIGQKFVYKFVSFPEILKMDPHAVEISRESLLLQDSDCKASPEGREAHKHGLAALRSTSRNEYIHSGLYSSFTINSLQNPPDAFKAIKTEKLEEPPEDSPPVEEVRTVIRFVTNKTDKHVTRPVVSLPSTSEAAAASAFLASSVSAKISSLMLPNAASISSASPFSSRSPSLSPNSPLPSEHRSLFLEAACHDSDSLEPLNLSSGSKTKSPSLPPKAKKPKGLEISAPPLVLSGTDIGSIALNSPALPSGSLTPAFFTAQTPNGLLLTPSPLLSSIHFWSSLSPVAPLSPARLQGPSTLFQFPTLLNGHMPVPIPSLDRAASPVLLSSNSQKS
# In short: as §1
# ETV5 = ETV5 (Homo sapiens, UniProt P41161 1-510)
# ETV5, sequence (P41161 whole entry): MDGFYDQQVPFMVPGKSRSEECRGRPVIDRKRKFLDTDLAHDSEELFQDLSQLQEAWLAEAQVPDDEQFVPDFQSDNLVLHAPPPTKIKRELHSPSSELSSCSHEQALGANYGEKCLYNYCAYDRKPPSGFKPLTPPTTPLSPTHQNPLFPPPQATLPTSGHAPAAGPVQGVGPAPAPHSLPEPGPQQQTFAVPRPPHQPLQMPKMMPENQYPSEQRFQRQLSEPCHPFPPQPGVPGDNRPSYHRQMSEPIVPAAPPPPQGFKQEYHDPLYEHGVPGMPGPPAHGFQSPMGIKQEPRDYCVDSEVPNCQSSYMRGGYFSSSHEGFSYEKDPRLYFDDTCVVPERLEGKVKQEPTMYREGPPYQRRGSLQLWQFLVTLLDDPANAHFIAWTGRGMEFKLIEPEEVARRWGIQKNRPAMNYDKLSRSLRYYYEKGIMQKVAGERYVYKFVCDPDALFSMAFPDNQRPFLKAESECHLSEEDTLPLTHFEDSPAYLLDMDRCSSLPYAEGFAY
# In short: as §1
# ELF4 = ELF4 (Homo sapiens, UniProt Q99607 1-663)
# ELF4, sequence (Q99607 whole entry): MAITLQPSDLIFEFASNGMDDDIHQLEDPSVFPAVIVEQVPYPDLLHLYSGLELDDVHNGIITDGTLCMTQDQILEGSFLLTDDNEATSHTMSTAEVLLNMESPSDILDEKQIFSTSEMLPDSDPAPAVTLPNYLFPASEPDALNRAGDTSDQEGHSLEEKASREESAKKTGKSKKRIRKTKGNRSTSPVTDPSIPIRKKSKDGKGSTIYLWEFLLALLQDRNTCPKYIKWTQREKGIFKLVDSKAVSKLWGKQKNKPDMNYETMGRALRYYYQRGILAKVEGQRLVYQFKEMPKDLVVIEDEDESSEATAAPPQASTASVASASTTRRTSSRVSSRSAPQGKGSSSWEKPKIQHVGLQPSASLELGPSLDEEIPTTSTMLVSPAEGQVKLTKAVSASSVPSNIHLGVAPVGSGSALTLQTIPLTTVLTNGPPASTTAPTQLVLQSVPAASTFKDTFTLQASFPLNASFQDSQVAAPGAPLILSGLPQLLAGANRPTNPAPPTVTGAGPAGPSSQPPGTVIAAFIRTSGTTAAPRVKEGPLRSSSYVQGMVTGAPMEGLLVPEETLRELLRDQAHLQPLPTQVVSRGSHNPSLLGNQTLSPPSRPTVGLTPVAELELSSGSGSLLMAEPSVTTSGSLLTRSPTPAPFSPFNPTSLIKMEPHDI
# In short: as §1
# ETV2 = target: T6, ETV2 (Homo sapiens, UniProt O00321 1-342)
# T6 sequence: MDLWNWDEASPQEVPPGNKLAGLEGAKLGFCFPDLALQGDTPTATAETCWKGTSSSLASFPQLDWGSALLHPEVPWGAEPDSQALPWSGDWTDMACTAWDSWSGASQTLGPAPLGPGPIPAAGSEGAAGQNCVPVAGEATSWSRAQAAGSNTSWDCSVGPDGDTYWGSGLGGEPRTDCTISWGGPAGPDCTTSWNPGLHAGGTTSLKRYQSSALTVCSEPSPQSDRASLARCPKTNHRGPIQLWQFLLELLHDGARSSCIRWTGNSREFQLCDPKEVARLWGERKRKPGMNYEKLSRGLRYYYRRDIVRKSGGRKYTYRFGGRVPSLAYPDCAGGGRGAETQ
# In short: as §1
# ELF3 = target: T7, ELF3 (Homo sapiens, UniProt P78545 1-371)
# T7 sequence: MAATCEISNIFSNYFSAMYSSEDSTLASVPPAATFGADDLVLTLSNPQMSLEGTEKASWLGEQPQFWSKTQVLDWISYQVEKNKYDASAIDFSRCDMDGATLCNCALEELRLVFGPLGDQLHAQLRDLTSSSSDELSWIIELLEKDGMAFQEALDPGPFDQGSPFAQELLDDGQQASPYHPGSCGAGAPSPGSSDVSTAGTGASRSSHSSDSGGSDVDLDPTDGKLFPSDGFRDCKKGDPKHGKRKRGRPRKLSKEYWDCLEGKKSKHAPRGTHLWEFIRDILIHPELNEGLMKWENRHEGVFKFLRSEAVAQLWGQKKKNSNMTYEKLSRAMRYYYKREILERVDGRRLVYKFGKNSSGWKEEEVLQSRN
# In short: as §1
# ETV1 = ETV1 (Homo sapiens, UniProt P50549 1-477)
# ETV1, sequence (P50549 whole entry): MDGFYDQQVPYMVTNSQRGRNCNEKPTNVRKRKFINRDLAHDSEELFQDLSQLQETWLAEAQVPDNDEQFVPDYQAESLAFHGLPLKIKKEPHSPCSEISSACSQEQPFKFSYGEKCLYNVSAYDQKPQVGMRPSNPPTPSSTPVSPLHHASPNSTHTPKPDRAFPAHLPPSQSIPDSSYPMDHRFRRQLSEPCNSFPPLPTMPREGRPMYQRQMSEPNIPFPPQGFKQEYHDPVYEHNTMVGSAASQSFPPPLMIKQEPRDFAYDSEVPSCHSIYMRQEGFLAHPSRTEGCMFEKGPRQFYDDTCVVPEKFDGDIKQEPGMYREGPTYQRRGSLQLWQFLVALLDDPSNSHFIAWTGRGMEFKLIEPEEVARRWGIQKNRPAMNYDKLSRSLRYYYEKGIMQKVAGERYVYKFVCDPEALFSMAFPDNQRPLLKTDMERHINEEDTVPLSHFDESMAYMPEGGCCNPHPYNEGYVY
# In short: as §1
# ERF = target: T8, ERF (Homo sapiens, UniProt P50548 1-548)
# T8 sequence: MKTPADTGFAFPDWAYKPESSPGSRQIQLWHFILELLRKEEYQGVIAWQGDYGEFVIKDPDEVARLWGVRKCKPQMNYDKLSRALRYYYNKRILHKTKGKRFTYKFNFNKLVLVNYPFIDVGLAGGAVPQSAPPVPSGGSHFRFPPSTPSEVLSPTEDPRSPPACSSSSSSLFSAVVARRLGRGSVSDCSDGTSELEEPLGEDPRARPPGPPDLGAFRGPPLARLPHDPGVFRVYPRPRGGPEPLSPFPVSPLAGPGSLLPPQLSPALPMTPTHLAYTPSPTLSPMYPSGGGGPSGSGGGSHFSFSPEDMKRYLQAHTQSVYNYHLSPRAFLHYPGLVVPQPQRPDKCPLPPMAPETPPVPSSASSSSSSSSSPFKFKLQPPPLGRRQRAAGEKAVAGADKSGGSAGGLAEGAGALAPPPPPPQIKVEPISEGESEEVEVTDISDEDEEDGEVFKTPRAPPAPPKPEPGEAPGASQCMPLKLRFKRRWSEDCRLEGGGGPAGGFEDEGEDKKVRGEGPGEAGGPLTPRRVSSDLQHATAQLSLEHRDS
# In short: as §1
# ETV3L = target: T9, ETV3L (Homo sapiens, UniProt Q6ZN32 1-361)
# T9 sequence: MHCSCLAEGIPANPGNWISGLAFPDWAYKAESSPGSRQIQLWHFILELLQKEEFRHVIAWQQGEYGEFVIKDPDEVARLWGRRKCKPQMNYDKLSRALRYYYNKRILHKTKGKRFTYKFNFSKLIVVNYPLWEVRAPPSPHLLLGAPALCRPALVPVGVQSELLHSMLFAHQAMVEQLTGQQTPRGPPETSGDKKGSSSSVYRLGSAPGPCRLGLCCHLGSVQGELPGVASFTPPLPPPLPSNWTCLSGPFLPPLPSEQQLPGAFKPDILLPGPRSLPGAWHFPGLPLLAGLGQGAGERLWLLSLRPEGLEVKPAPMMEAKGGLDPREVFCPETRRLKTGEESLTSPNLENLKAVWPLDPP
# In short: as §1
# ETS2 = target: T10, ETS2 (Homo sapiens, UniProt P15036 1-469)
# T10 sequence: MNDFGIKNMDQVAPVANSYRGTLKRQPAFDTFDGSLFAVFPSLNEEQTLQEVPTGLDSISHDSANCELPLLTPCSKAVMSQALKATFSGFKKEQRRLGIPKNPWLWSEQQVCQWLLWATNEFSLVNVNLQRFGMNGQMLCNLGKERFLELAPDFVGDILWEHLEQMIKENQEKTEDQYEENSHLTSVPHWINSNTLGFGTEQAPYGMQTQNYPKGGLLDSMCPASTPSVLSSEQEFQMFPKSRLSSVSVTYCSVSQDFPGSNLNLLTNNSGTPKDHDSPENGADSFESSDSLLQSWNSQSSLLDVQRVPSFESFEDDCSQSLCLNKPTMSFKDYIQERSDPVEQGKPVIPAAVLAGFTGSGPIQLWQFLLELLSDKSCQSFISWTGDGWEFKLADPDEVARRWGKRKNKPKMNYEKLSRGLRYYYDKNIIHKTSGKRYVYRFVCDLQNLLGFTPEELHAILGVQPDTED
# In short: as §1
# ETV7 = target: T11, ETV7 (Homo sapiens, UniProt Q9Y603 1-341)
# T11 sequence: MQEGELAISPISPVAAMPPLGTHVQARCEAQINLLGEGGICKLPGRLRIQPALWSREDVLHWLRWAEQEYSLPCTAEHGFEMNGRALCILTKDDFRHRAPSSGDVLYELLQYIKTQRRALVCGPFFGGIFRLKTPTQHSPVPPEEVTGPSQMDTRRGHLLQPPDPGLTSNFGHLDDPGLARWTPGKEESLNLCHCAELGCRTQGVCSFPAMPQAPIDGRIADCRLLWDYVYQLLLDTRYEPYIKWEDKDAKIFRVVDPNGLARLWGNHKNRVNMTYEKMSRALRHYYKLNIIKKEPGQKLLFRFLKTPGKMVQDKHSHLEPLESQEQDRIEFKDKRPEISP
# In short: as §1
# ETV3 = target: T12, ETV3 (Homo sapiens, UniProt P41162-2 1-143)
# T12 sequence: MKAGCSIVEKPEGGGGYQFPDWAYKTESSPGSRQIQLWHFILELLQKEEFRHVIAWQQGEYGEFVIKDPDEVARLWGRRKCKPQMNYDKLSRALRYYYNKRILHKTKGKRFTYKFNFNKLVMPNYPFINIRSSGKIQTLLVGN
# In short: as §1
# ETV6 = ETV6 (Homo sapiens, UniProt P41212 1-452)
# ETV6, sequence (P41212 whole entry): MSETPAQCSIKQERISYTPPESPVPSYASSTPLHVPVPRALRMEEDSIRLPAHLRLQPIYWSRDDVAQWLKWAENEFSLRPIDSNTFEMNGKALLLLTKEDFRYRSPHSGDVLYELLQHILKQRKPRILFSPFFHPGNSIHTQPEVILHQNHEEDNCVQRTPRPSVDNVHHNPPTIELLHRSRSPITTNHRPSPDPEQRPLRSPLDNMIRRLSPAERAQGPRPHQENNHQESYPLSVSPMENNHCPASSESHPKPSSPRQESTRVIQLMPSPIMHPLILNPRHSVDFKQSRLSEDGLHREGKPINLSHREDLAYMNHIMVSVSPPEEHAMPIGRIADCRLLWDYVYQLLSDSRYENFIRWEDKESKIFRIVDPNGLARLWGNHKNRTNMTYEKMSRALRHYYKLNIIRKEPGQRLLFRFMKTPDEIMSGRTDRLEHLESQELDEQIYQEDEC
# In short: as §1
sequence,measurement,setting,value
ATACCG,binding signal,FLI1,"1.16 fold enrichment (6-mer frequency, TF over GST control)"
same,binding signal,GABPA,"1.02 fold enrichment (6-mer frequency, TF over GST control)"
same,binding signal,ERG,"1.16 fold enrichment (6-mer frequency, TF over GST control)"
same,binding signal,ELF1,"1.11 fold enrichment (6-mer frequency, TF over GST control)"
same,binding signal,EHF,"1.12 fold enrichment (6-mer frequency, TF over GST control)"
same,binding signal,SPI1,"1.06 fold enrichment (6-mer frequency, TF over GST control)"
same,binding signal,SPIB,"1.12 fold enrichment (6-mer frequency, TF over GST control)"
same,binding signal,ELK3,"1.15 fold enrichment (6-mer frequency, TF over GST control)"
same,binding signal,ETV5,"1.1 fold enrichment (6-mer frequency, TF over GST control)"
same,binding signal,ELF4,"1.12 fold enrichment (6-mer frequency, TF over GST control)"
same,binding signal,ETV2,"1.07 fold enrichment (6-mer frequency, TF over GST control)"
same,binding signal,ELF3,"1.2 fold enrichment (6-mer frequency, TF over GST control)"
same,binding signal,ETV1,"1.14 fold enrichment (6-mer frequency, TF over GST control)"
same,binding signal,ERF,"1.08 fold enrichment (6-mer frequency, TF over GST control)"
same,binding signal,ETV3L,"1.1 fold enrichment (6-mer frequency, TF over GST control)"
same,binding signal,ETS2,"1.11 fold enrichment (6-mer frequency, TF over GST control)"
same,binding signal,ETV7,"1.04 fold enrichment (6-mer frequency, TF over GST control)"
same,binding signal,ETV3,"1.2 fold enrichment (6-mer frequency, TF over GST control)"
same,binding signal,ETV6,"1.09 fold enrichment (6-mer frequency, TF over GST control)"
